ALOX12 inh: Primary qHTS assay for inhibitors of human arachidonate 12S-lipoxygenase (ALOX12): Round 2. Polyunsaturated fatty acid lipoxygenase ALOX12 (Homo sapiens), P18054. purified 12hLO, xylenol orange hydroperoxide absorbance. Potency, µM (top dose mostly 108 µM), for the others: at the highest dose activity change, negative = inhibition, most hits filed as inhibitors. 1.1% of 580,000 active; note: potency is the fitted concentration of half-maximal effect
Target sequence (P18054 whole entry, looked up): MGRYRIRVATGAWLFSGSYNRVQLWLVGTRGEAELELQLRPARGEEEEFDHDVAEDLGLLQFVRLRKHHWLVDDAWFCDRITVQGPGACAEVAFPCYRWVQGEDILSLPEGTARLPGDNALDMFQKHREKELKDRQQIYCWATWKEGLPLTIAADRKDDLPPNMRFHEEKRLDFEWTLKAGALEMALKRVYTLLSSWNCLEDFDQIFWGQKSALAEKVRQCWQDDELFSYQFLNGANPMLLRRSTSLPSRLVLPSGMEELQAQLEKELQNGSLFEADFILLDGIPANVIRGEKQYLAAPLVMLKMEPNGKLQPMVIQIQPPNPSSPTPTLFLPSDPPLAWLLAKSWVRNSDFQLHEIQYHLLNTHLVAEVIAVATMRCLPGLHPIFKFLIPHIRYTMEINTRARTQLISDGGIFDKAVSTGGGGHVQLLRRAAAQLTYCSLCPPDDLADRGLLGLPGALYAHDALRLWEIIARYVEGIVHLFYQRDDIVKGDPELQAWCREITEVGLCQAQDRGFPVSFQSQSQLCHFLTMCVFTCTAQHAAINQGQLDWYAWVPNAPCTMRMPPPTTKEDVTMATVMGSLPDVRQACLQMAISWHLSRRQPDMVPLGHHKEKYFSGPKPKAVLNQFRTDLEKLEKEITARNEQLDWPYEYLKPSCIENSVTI
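Purified human 12hLO (150 nM final) in 25 mM Hepes, 0.01% Triton X-100, pH 7.0 was preincubated 15 min at room temperature with compound. Then 40 uM arachidonic acid was added, 30 min. Hydroperoxide was read by Fe-XO absorbance ratio 573/405 nm.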
TDP1 cell CPT: qHTS for Inhibitors of human tyrosyl-DNA phosphodiesterase 1 (TDP1): qHTS in cells in presence of CPT; AID 686979, 2013; 12% of 420,000 active; Potency, µM (titrated, usually from 46.2 µM), for inactives: at the highest dose activity change, negative = growth inhibition, hits mostly inhibitors; chicken DT40 Tdp1-/-;hTDP1 cells + 20 nM CPT, ATP luminescence, 48 h; note: potency is the fitted concentration of half-maximal effect; nearly all actives have a fitted effect of over 55% in size
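Chicken DT40 Tdp1-/- cells complemented with human TDP1, 400 cells/well, exposed to compounds plus 20 nM camptothecin for at least 48 h at 37 C; viability read as ATP content by CellTiter-Glo luminescence.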
IL1B secr inh: qHTS for Inhibitors of Inflammasome Signaling: IL-1-beta AlphaLISA Primary Screen; THP-1 LPS/ATP IL-1B secretion, AlphaLISA, 16 h; stronger effect = lower value; AID 743279, 2014; 4.7% of 360,000 active; activity change, % at 57.5 µM; in the data active = activity change below about -50%; inconclusive = mostly about -30% to -49%
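THP-1 cells pretreated 1 hr with compounds (up to 57.5 uM final), then stimulated with LPS (250 ng/mL final) plus ATP (1.25 mM final); secreted IL-1B measured by AlphaLISA after 16 hr, decreased signal indicating inhibition.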
HT1080 IDH1KD tx: qHTS for induction of synthetic lethality in tumor cells producing 2HG: qHTS for the HT-1080-IDH1KD cell line | Potency, µM (doses to about 46.1 µM), for the others: at the top dose activity, negative = toxicity, actives largely listed as cytotoxic | HT-1080 IDH1 knockdown viability, ATP luminescence, 48 h | 2% of 360,000 active | AID 686971, 2013;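 note: potency is the fitted concentration of half-maximal effect; 0% = DMSO wells and -100% = cell-free medium wells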
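In this qHTS, HT-1080 cells depleted of IDH1 are exposed for 48 h at 37 °C to compound titrations. Toxicity is scored from CellTiter-Glo luminescence, with DMSO as full viability and medium alone as none.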
DT40 TDP1 no CPT: qHTS for Inhibitors of human tyrosyl-DNA phosphodiesterase 1 (TDP1): qHTS in cells in absence of CPT; 15% of 420,000 active; DT40 Tdp1-/- hTDP1 cells, no CPT, ATP luminescence, 48 h; Potency, µM (highest dose often 46.2 µM), for inactives: at the highest dose activity change, negative = growth inhibition, most hits filed as inhibitors; note: potency is the fitted concentration of half-maximal effect; nearly all actives have a fitted effect of over 55% in size
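Growth of hTDP1-complemented DT40 Tdp1-knockout cells is measured by ATP luminescence after at least 48 hr compound exposure at 37 °C, with DMSO substituting for the 20 nM CPT used in the parallel screen.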
HT1080NT lethal: qHTS for induction of synthetic lethality in tumor cells producing 2HG: qHTS for the HT-1080-NT fibrosarcoma cell line; HT-1080-NT fibrosarcoma viability, CellTiter-Glo ATP luminescence, 48 h; Potency, µM (top dose mostly 46.1 µM), without a hit: top-dose activity, negative = less viability, usual class: cytotoxic; 1.6% of 360,000 active; AID 686970, 2013;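 note: NT is the 2HG producing partner of a matched IDH1 knockdown line; potency is the fitted concentration of half-maximal effect; 0% = DMSO-treated cells and -100% = media-only wells without cells; nearly all actives have a fitted effect of over 55% in size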
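Fibrosarcoma NT cells, 750 per well in 5% FBS RPMI, were exposed to compound for 48 hours. Viability: CellTiter-Glo luminescence.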
* marks the source's active call; other numbers are inactive results; ? = inconclusive; nt = no result given; [ ] = remark or other dose. Shown is part of a subset that was picked to be rich in hits. Unless noted, calls come from the whole dose curve; as a rule, active = well fitted curve in the direction sought with a large enough effect; inconclusive = small, poorly fitted or top-dose-only effect, or another doubt; inactive = no such curve, though single readings can be large; an effect the other way counts as inactive or inconclusive. Unless noted, % is set by controls: 0 for no effect and ±100 for the full control effect.

SMILES	ALOX12 inh	TDP1 cell CPT	IL1B secr inh	HT1080 IDH1KD tx	DT40 TDP1 no CPT	HT1080NT lethal
COC(=O)c1cc(NC(=O)c2cc(-c3ccc(Cl)cc3)oc2C(F)(F)F)ccc1N1CCOCC1	?	?	?	?	18µM*	?
COc1ccccc1-c1c(C)oc2cc(OC(C)=O)ccc2c1=O	31%	nt	nt	nt	nt	nt
COc1ccc(CN2C(=O)c3ccccc3C2=O)cc1C(=O)Nc1ccccc1N1CCOCC1	-7%	?	77	-12%	16µM*	-9%
S=C1NC[C@H](Cc2ccccc2)N1CCCCC1CCCCC1	35µM*	?	-1	-17%	26µM*	?
CN(c1cc(=O)c2ccnc(-c3ccc([S+](C)(=O)[O-])cc3)c2o1)C1CCOCC1	-23%[176 µM]	nt	nt	nt	nt	nt
C/C(=N\OCC(=O)N/N=C/c1ccc(C)cc1O)c1cccs1	35%	4.6µM*	104	0%	4.1µM*	-18%
CN1C[C@H]2CN(Cc3c[nH]c4ccccc34)CCN2C1=O	-41%[176 µM]	nt	nt	nt	nt	nt
CN1CCN(c2ncnc3c2[nH]c2ccc(F)cc23)CC1	15%	?	-21	-23%	?	0%
CCN(CC)S(=O)(=O)c1cccc(C(=O)N[C@H](C(=O)NCc2ccc(Cl)cc2)C(C)C)c1	4%	23µM*	-23	-20%	15µM*	-3%
Cc1onc(-c2ccccc2)c1C(=O)Nc1sc2c(c1C#N)CCC2	?	29µM*	33	?	?	13µM*
CN(Cc1ccccc1)C(=O)CC1CCN(C(=O)c2ccncc2)C1 (stereo not drawn)	80%	nt	nt	nt	nt	nt
CCn1c(=O)n(CC)c2cc(N3CCCCC3)c(NC(=O)Nc3cc(OC)ccc3OC)cc21	-15%	nt	nt	nt	nt	nt
COc1ccc(C2=Nc3ccccc3N(C(=O)c3ccc(C(F)(F)F)cc3)C2C(=O)Nc2c(C)cccc2C)cc1 (stereo not drawn)	-2%	?	-11	2%	?	15%
CCCCOc1ccccc1C(=O)NNC(=S)NC(=O)c1ccccc1[N+](=O)[O-]	?	26µM*	67	?	18µM*	?
CC(=O)c1ccc(OCc2cc(C(=O)N3CCCCC3c3cccnc3)no2)cc1 (stereo not drawn)	12%	21µM*	?	?	18µM*	-10%
O=C(NC1CCCC1)c1sc(=S)n2c1[nH]c(=O)c1ccccc12	?	21µM*	-85*	-42%	?	-2%
Cc1[nH]nc2c1C1(C(=O)Nc3ccc(Cl)cc31)C(C#N)=C(N)O2 (stereo not drawn)	36%	nt	nt	nt	nt	nt
CC(=O)Nc1ccc(S(=O)(=O)/N=C2\C(=O)c3ccccc3C([O-])=C2n2cc[n+](-c3ccccn3)c2)cc1	?	3.7µM*	63	-16%	8.2µM*	-5%
CCN1CCc2c(sc(NC(=O)c3ccc(S(=O)(=O)N4CC(C)OC(C)C4)cc3)c2C(N)=O)C1 (stereo not drawn)	?	-2%	8	-21%	-5%	-20%
N#Cc1c(-c2ccccc2)c(-c2ccccc2)nn(CC(=O)NNC(=O)Nc2ccc(Cl)c(Cl)c2)c1=O	66%	?	8	15µM*	?	21µM*
CC1(C)Cc2c(sc3nc(SCC(=O)O)nc(N)c23)CO1	26%	13%	11	17%	-8%	26%
CCCCCCCC[N+](C)(C)CCCCCCCC	nt	1.7µM*	nt	nt	1.5µM*	nt
COc1cccc(C2NC(=S)NC(C)=C2C(=O)c2ccccc2)c1OC (stereo not drawn)	45µM*	?	58	1.5µM*	10µM*	2.3µM*
COc1ccc(C(O)(C(C)C)C(CN2CCOCC2)c2ccccc2)cc1 (stereo not drawn)	-3%	?	13	3%	?	4%
Cc1oc(-c2cccs2)nc1C(=O)NCC1CCN(C2CC2)C1 (stereo not drawn)	20%	nt	nt	nt	nt	nt
SMILES	ALOX12 inh	TDP1 cell CPT	IL1B secr inh	HT1080 IDH1KD tx	DT40 TDP1 no CPT	HT1080NT lethal
CCCCCCCNC(=O)C1(CC2CC(c3cccc(Br)c3)=NO2)CCN(C(=O)C2(C)CC2)CC1 (stereo not drawn)	-4%	16µM*	-59*	-16%	16µM*	-16%
COc1cc(F)ccc1-c1cc(C(=O)NCc2ccc(C(F)(F)F)cc2)[nH]n1	-6%	?	-26	-27%	?	-19%
CCOC(=O)Cn1nc(-c2ccccc2)c2cnc3ccc(OCC)cc3c21	-7%	13µM*	nt	nt	21µM*	nt
CC(NC(=O)CSc1nc(-c2cccs2)nc2ccccc12)c1ccco1 (stereo not drawn)	-18%	nt	nt	nt	nt	nt
CN(C)c1nc(-c2ccccc2)nc2c1CCN(C(=O)C1CC13CCC3)C2 (stereo not drawn)	46%	nt	nt	nt	nt	nt
O=C(CO/N=C/c1ccc(OC(F)F)cc1)NC1CCCCCC1	-5%	?	-57*	-1%	?	-14%
CCc1ccc(NC(=O)C2CCN(S(=O)(=O)c3ccc4c(c3)CC(C)N4C(C)=O)CC2)cc1 (stereo not drawn)	29%	16µM*	23	-1%	10µM*	-3%
CCNC(=O)C1C(c2cccc(NC(=O)c3ccccc3)c2)OC(=O)N1Cc1ccc(F)cc1 (stereo not drawn)	31%	nt	nt	nt	nt	nt
c1ccc(CCNCc2ccco2)nc1	0%	0%	3	2%	-2%	8%
CC1=NN(c2ccccc2C(=O)O)C(=O)C1N=Nc1ccccc1 (stereo not drawn)	12%	13µM*	17	7%	21µM*	12%
Cc1ccc(-c2[nH]c(-c3ccc(Cl)cc3)nc2SCC(=O)NCC2CCCO2)cc1 (stereo not drawn)	12%[57.4 µM]	?	0	0%	4.1µM*	14%
COc1ccc(CCNC(=O)c2cnn(-c3cccc(C)c3)c2C2CCN(C(=O)OC(C)(C)C)CC2)cc1OC	-22%	?	nt	nt	15µM*	nt
COc1ccc(-c2oc3cc(OC(C)=O)cc(OC(C)=O)c3c(=O)c2OC)cc1	-28%	-2%	64	?	?	?
CCn1cc(C(=O)OCC(=O)N2C(C)CCCC2C)c(=O)c2ccc(C)nc21 (stereo not drawn)	1%	-18%	16	3%	-3%	-2%
COCCNC(=O)C1(C)CCCN(CCC(=O)c2ccc(Br)cc2)C1 (stereo not drawn)	-15%	5.8µM*	-16	?	7.3µM*	?
